# Screens (PubChem BioAssay)
# This is a sample that favours compounds with a hit; in the whole collection about 8.1% have one here.
# ELG1 repair inh – ELG1-dependent DNA repair inhibition | HEK293T ELG1-luciferase reporter, luminescence, 16 h; DNA damage induced by 5-fluorouridine | Potency, µM (doses to about 46.1 µM), for the others: top-dose activity change, negative = inhibition, most hits filed as inhibitors | actives 2.3% (n = 330,000) | AID 504467; further: on the % scale 0 is the no-effect control and ±100 the full control effect; nearly all actives have a fitted effect of over 55% in size
#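 DMSO vehicle served as the neutral condition. Each well held 2,000 cells given 5-fluorouridine plus compound; after 16 hr at 37 °C/5% CO2, ONE-Glo was added and luciferase measured 30 min later.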
# KB-V1 cytotox – KB-V1 MDR subline cytotoxicity; KB-V1 MDR cells viability, CellTiter-Glo, 72 h; AID 1347076; Potency, µM (series often up to 46.1 µM), most hits filed as cytotoxic; actives 3.4% (n = 400,000); further: on the % scale 0 is the no-effect control and ±100 the full control effect; nearly all actives have a fitted effect of over 60% in size
#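 qHTS viability screen in drug-selected KB-V1 MDR cells: 72 h compound treatment at 37 degrees C, ATP luminescence end point.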
# SW480 rerep – induces DNA re-replication in SW480 colon adenocarcinoma cells; SW480 DNA re-replication, Hoechst DNA content imaging, 48 h; Potency, µM (titrated, usually from 46.1 µM), inactives show at the top dose re-replication activation, usual class: activators; actives 1.8% (n = 340,000); AID 624297; further: % of control where 0% means no effect; nearly all actives have a fitted effect of over 55% in size
#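 SW480 cells exposed to compounds for 48 hr at 37 C, 5% CO2, then Hoechst-stained 40 min. Nuclear DNA content imaged by fluorescence scanning (405 nm excitation, 500-530 nm emission); re-replication scored as increased high-intensity nuclei.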
# KB-3-1 tox – KB-3-1 parental cell cytotoxicity. KB-3-1 viability, CellTiter-Glo ATP luminescence, 72 h. Potency, µM (highest dose often 46.1 µM), usual class: cytotoxic. actives 1.4% (n = 400,000). AID 1347075; further: on the % scale 0 is the no-effect control and ±100 the full control effect; nearly all actives have a fitted effect of over 60% in size
#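 Using CellTiter-Glo luminescence, growth of non-resistant KB-3-1 adenocarcinoma cells is assessed 72 h after pin-tool compound addition at 37 °C. Normalized responses across the concentration series yield fitted curves.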
# MCF10A rerep – DNA re-replication induction in MCF 10a cells; MCF 10A DNA re-replication, Hoechst nuclear intensity, 48 h; Potency, µM (series often up to 46.1 µM), without a hit: top-dose activity, positive = re-replication, usual class: activators; actives 2.9% (n = 350,000); further: % of control where 0% means no effect; nearly all actives have a fitted effect of over 50% in size
# * hit, by the source's call; i = inactive; u = inconclusive; x = not tested or not shown; ! = not confirmed by another sample; [ ] = remark or other dose. The call rests on the fitted dose curve; in most records, active means well fitted curve in the direction sought with a large enough effect; inconclusive means small, poorly fitted or top-dose-only effect, or another doubt; inactive means no such curve, though single readings can be large; an effect the other way counts as inactive or inconclusive. Potency means the concentration at half of the fitted maximal effect.
SMILES,ELG1 repair inh,KB-V1 cytotox,SW480 rerep,KB-3-1 tox,MCF10A rerep
COc1cc(C(=O)N2CCN(c3cccc(C)c3C)CC2)cc(OC)c1OC,u,2.6µM*,0.73µM*,0.82µM*,10µM*
FC(F)(F)c1cccc(-c2ccn3ncnc3n2)c1,15%,21µM*,11%,i,7%
O=C(Nc1ccc2nc(-c3ccco3)c(-c3ccco3)nc2c1)N1CCCCCC1,u,u,u,i,18µM*
COc1ccc(S(=O)(=O)N2CCN(Cc3cc4c(cc3Br)OCCO4)CC2)cc1,x,15µM*,-1%,i,24%
CC1CC1C(=O)N1CCN(S(=O)(=O)c2cc(C(F)(F)F)cc(C(F)(F)F)c2)CC1 (stereo not given),u,u,-10%,i,17%
Cc1cc(C(=O)CSc2nnc(-c3ccncc3)n2-c2ccccc2)c(C)n1C,-21%,i,0%,i,0%
CCc1nc(N2CCCCC2C)c2oc3ccccc3c2n1 (stereo not given),x,7.3µM*,u,u,u
COc1ccc(C(C)=O)cc1CN1C(=O)NC(c2ccccc2)(c2ccccc2)C1=O,u,i,16%,i,0%
O=[N+]([O-])c1ccc(C2Oc3ccccc3C3CC(c4ccccc4)=NN32)s1 (stereo not given),u,x,23µM*,x,15µM*
CN(C)c1ccc(/C=C/c2ccc3cc(N)ccc3n2)cc1,x,i,x,i,x
CCSC1=NSC2=NC(=O)/C(=C\c3coc4ccccc4c3=O)C(=N)N12,17%,i,u,i,18µM*
Cc1ccc(-c2nc(-c3ccccn3)no2)cc1Cl,u,i,-5%,u,2%
CCN(CC)CCOC(=O)[C@@H](Cc1cccc2ccccc12)C[C@@H]1CCCO1,x,x,1%[20.6 µM],x,-11%[20.6 µM]
CCCCNC(=O)Cn1ncc2c(C)n(Cc3cccc(Cl)c3)c(C)c2c1=O,x,i,x,i,x
O=C(Cn1ncc(Cl)c(Cl)c1=O)N1CCOCC1,u,i,2.9µM*,u,3.7µM*
CSc1ncnc2c1ncn2CCCN1CCN(c2ccccn2)CC1,x,i,x,i,x
Cc1cc(N=Cc2c(O)ccc3cc(Br)ccc23)no1,-18%,i,-693%,i,13µM*
O=C(Cn1cncn1)NCc1cccc(C(F)(F)F)c1,u,i,-28%,i,0.65µM*
Cc1noc(C)c1CSCC(=O)Nc1ccc(S(C)(=O)=O)cc1,-6%,u,1%,i,-3%
COc1ccc(CNC(=O)c2cn(Cc3ccccc3OC)c(=O)s2)cc1,x,7.3µM*,x,i,x
CCc1ccc(OCc2n[nH]c(=S)n2C(C)CCCC(C)C)cc1 (stereo not given),-15%,i,-3%,i,13µM*
CC(=O)Nc1cc(-c2ccc(CO)cc2)cn2c(-c3ccc(F)cc3)cnc12,x,i,x,i,x
CC(C)=CCc1c2c(c3occ(-c4ccc(O)c(O)c4)c(=O)c3c1O)C=CC(C)(C)O2,x,i,15%,u,9.2µM*
O=C(O)CC(C(=O)O)c1ccc(OCCCCOc2ccc(C(CC(=O)O)C(=O)O)cc2)cc1 (stereo not given),5%,i,u,i,-3%
COc1ccccc1Nc1ccc(NC(=O)c2cccc([N+](=O)[O-])c2C)cc1,u,u,38%,18µM*,-1%
SMILES,ELG1 repair inh,KB-V1 cytotox,SW480 rerep,KB-3-1 tox,MCF10A rerep
COc1ccc(N2CCN(c3cc(C(=O)NC4CCCCC4)ncn3)CC2)cc1OC,x,15µM*,x,i,x
Cc1ccc(-c2cc(C(F)(F)F)n3nc(C(=O)NCCCn4ccnc4)cc3n2)cc1C,u,i,u,i,15µM*
COc1ccc(N2C(=O)CSC23C(=O)N(Cc2cccc(C(F)(F)F)c2)c2ccccc23)cc1 (stereo not given),x,u,x,i,x
COc1ccc(CCN(C)C(=S)NC(=O)c2ccc(F)cc2Cl)cc1OC,u,15µM*,-10%,i,-6%
COc1ccc(CCNC(=O)C2CCN(Cc3nc(-c4cccc(Cl)c4)oc3C)CC2)cc1OC,u,3.3µM*,7%,u,18%
Cc1csc(NC(=O)CSc2ccc(-c3ccccc3)nn2)n1,u,23µM*,-7%,i,8%
COc1ccc(-c2cc(C(=O)Nc3ccc(OC)c(OC)c3)[nH]n2)c(C)c1,x,i,x,i,x
COc1ccc(NC(=O)C2CCCN(S(=O)(=O)c3cccc4nonc34)C2)c(OC)c1 (stereo not given),-11%,i,u,i,3%
Cc1oc2c(c1C(=O)NCc1cccnc1)C(=O)c1ccccc1C2=O,1.6µM*,2.6µM*,19%,u,u
COc1ccc(C2=NOC(C(=O)NCc3cccs3)C2)cc1 (stereo not given),u,2.9µM*,-3%,6.5µM*,9.2µM*
COc1ccc(/C=N/Nc2cc(C)nc3c(C)cccc23)cc1,4%,i,26µM*,u,18µM*
COC(C(=O)Nc1ccc(S(=O)(=O)Nc2cccc3ccccc23)cc1)c1ccccc1 (stereo not given),-17%,18µM*,x,i,u
COc1cc(OC)cc(C(=O)Nc2ccc3oc(-c4ccc(Cl)cc4)nc3c2)c1,x,i,x,i,x
Cc1c(C(=O)N2CCc3ccccc3C2)oc2ccc(S(=O)(=O)N3CCCCCC3)cc12,16µM*,u,8%,u,u
COc1ccc(-c2noc(C3CCCN(C(=O)CCc4ccccc4)C3)n2)cc1 (stereo not given),u,i,2%,u,3%
O=C(NNc1c(F)c(F)cc(F)c1F)c1ccco1,9%,i,-1%,i,9%
Cc1cccc(-n2c(O)c(C=Nc3cccc(O)c3)c3ccccc3c2=O)n1,u,i,u,i,17%
COc1ccc(C2=NOC(C(=O)NCc3ccccn3)C2)cc1OC (stereo not given),13%,i,17%,i,6%
O=C(CN(c1cc(C(F)(F)F)ccc1Cl)S(=O)(=O)c1ccccc1)NCCc1ccccc1,x,i,x,i,x
